Results on 25 molecules are retold here after PubChem BioAssay (NCATS).

Values without a mark were called inactive. Inconclusive results are not listed. Calls of active or inactive are those of the source. Calls follow the shape of the dose curve; as a rule, active = well fitted curve in the direction sought with a large enough effect; inconclusive = small, poorly fitted or top-dose-only effect, or another doubt; inactive = no such curve, though single readings can be large; an effect the other way counts as inactive or inconclusive.

Test [1] deals with Glutathione peroxidase 1 (Homo sapiens) (UniProt P07203). Nature of the test: Primary qHTS Assay for Inhibitors of Recombinant Selenoprotein Glutathione Peroxidase 1 (GPX1) (AID 1845191). Also: nearly all actives have a fitted effect of over 65% in size. As to activity, negative = inhibition: % is scaled to controls: 0 for no effect and ±100 for the full control effect. An outline of the steps: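 GPX1 10 nM, GR 100 nM, GSH 1 mM, NADPH 0.5 mM, CHP 0.5 mM (final). 30-min cpd preincubation, RT. Ex340/Em450 read t=0, t=15 min.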
Glutathione peroxidase 1 (Homo sapiens), sequence (P07203 whole entry, looked up): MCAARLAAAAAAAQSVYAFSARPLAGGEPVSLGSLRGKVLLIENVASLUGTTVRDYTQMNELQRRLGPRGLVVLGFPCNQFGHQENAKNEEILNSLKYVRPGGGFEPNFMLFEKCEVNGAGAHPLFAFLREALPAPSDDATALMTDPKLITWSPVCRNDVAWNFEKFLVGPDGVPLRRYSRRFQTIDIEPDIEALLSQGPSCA
(qHTS replaces the single test concentration by a dilution series.)

Test [2] deals with Phospholipid hydroperoxide glutathione peroxidase GPX4 (Homo sapiens) (UniProt P36969). Nature of the test: Primary qHTS Assay for Inhibitors of Recombinant Selenoprotein Glutathione Peroxidase 4 (GPX4) (AID 1845192). Also: series mostly up to about 50 µM; % is scaled to controls: 0 for no effect and ±100 for the full control effect; nearly all actives have a fitted effect of over 65% in size. The method, boiled down: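 qHTS, GR-coupled: GPX4 200 nM + cpd 30 min RT → GSH 1 mM, NADPH 0.5 mM, GR 100 nM → CHP 0.5 mM start; fluor 340/450 at t0 and t15 min; no-enzyme wells as control.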
Phospholipid hydroperoxide glutathione peroxidase GPX4 (Homo sapiens), sequence (P36969 whole entry, looked up): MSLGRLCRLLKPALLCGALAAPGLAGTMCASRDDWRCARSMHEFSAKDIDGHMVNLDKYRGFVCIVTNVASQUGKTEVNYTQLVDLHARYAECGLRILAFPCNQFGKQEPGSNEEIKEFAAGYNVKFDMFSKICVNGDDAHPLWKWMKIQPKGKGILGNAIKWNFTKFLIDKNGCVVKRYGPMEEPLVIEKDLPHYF

Test [3] has as its target Luciferin 4-monooxygenase (Photinus pyralis) (UniProt P08659). Description: Primary firefly luciferase (FLuc) qHTS assay for identification of artifact compounds. (AID 1845220). Also: nearly all actives have a fitted effect of over 60% in size. Also: potency is read from the fitted curve at half-maximal effect.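 As to activity change, negative = inhibition: series mostly up to about 54 µM; plate controls were DMSO vehicle for no effect and no enzyme for full effect.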 An outline of the steps:
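qHTS, 15 min compound preincubation with substrate (10 uM luciferin, 10 uM ATP) at RT, then 10 nM FLuc; 5 min; luminescence; % inhibition vs no-enzyme/DMSO controls, 4-parameter Hill fit.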

A short description of test [4]: Primary fluorescence-based thiol-reactive (MSTI) qHTS assay for identification of artifact compounds. (AID 1845221). Also: nearly all actives have a fitted effect of over 65% in size. Also: potency is read from the fitted curve at half-maximal effect.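 As to activity change, negative = thiol reactive: series mostly up to about 54 µM; thiol-reactive compounds lower the probe fluorescence signal.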 An outline of the steps: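 Curve-fitted percent inhibition (4-parameter Hill) derived from fluorescence, Ex 525/Em 598 nm, scaled with Acetyl-MSTI and MSTI; 1 h incubation at room temperature.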
Test [5] concerns Nanoluciferase (engineered Oplophorus gracilirostris luciferase). Description: Primary Nanoluciferase (NLuc) qHTS assay for identification of artifact compounds. (AID 1845222). Also: series mostly up to about 54 µM. An outline of the steps: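 Luminescence read-out of secreted NLuc in S16 cell conditioned medium (1:55); compounds tested with 15 min RT preincubation, then Nano-Glo substrate 1:100, 5 min. % inhibition vs no-enzyme and DMSO controls, 4-parameter Hill fit.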

Test [6] can be described thus: Primary redox qHTS assay for identification of artifact compounds. (AID 1845223).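 Also: 0% = DMSO and 100% = reference compound.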 The method, boiled down:
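Redox-cycling detection via DTT (250 uM final) oxidation coupled to Amplex Red (25 uM)/HRP (250 mU/mL) in HBSS. 15 min preincubation plus 30 min after DTT, room temperature. Ex/Em 525/598 nm; 4-parameter Hill fit against DMSO and 10 uM DA3003.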

Take `CC(C)=CCCC1(C)/C=C/C(OC(=O)C=C(C)C)C(C)(O)/C=C/C(=O)/C(CO)=C\C1` (stereo not given): the Potency entry in test [1], in test [2], in test [3], in test [4], in test [5] and in test [6] was “inactive” throughout.
For `O=C(CCl)Nc1cccc(NC2=NS(=O)(=O)c3ccccc32)c1`, the Potency entry in test [1], in test [2], in test [3], in test [4], in test [5] and in test [6] was “inactive” in each case.
As for `O=c1[nH]c2cccc(N3CCN(Cc4ccc(-c5ccccc5)cc4)CC3)c2o1`, the Potency result in test [1], in test [2], in test [3], in test [4], in test [5] and in test [6] was “inactive” in each case.
For the molecule `C/C=C(\C)C(=O)O[C@H]1C[C@](C)(O)[C@H]2CC=C(C)[C@H]2[C@@H]2OC(=O)[C@H](C)[C@H]21`, the Potency result in test [1], in test [2], in test [3], in test [4], in test [5] and in test [6] was “inactive” throughout.
Take `CCOc1cccc(NC(=O)c2ccc(N3CCCC3)c(C(F)(F)F)c2)c1`: the Potency result in test [1], in test [2], in test [3], in test [4], in test [5] and in test [6] was “inactive” throughout.
Regarding `CCNC(=O)Nc1ccc(-c2nc3c(c(N4CCOCC4C)n2)CCN(C2COC2)C3)cc1` (stereo not given), the Potency result in test [1], in test [2], in test [3], in test [4], in test [5] and in test [6] was “inactive” in each case.
On to `CC(C)CCNc1ncccc1C(=O)N1CCN(Cc2ccccc2)CC1`, for which the Potency entry in test [1], in test [2], in test [3], in test [4], in test [5] and in test [6] was “inactive” throughout.
Take `CC1OC(OC2C(O)COC(O[C@@H]3[C@@H](O)[C@@H](O)[C@H](OC4C(OC(=O)[C@]56CCC(C)(C)CC5C5=CCC7[C@@]8(C)C[C@H](O)[C@H](OC9OC(CO)C(O)C(O)C9O)[C@@](C)(CO)C8[C@H](O)C[C@@]7(C)[C@]5(C)CC6)OCC(O)C4O)O[C@H]3C)C2O)C(O)C(O)C1O` (stereo not given in full): the activity, negative = inhibition in test [1] was -4.86% [at 9.52 µM]; in test [5], -5.56% [at 11.6 µM]. In addition, the figures for the activity change, negative = inhibition in test [2] and in test [3] were -9.45% [at 9.73 µM] and -14.3% [at 11.6 µM], respectively. The activity change, negative = thiol reactive in test [4] is 417% [at 11.5 µM]. The redox activity (% of DA3003) in test [6] is 3.65% [at 11.5 µM].
In the case of `C=C1CCCC2(C)CCC(C(C)(C)OC3OC(C)C(O)C(O)C3OC(=O)/C(C)=C\C)CC12` (stereo not given), the Potency result in test [1], in test [2], in test [3], in test [4], in test [5] and in test [6] was “inactive” each time.
In the case of `COc1cc(C(=O)NC(=S)Nc2cccc(NC(=O)c3ccccc3)c2)cc(OC)c1OC`, the Potency entry in test [1], in test [2], in test [3], in test [4], in test [5] and in test [6] was “inactive” in each case.
On to `C=C[C@@]12COC(=O)C(=C)[C@@H]1[C@@H](O)[C@H](C(=C)C(=O)OC)[C@@H](O)C2`, for which the Potency result in test [1], in test [2], in test [3], in test [4], in test [5] and in test [6] was “inactive” in each case.
Consider `Oc1ccc(-c2cnc3ccc(NCc4ccco4)nn23)cc1`, for which the Potency entry in test [1], in test [2], in test [3], in test [5] and in test [6] was “inactive” throughout. The Potency in test [4] is 5.97 µM (active).
In the case of `C=CCc1ccc(OC(C)Cc2ccc(OC)c(OC)c2)c(OC)c1` (stereo not given), the Potency entry in test [1], in test [2], in test [3], in test [4], in test [5] and in test [6] was “inactive” each time.
On to `C/C(=C\CO[C@@H]1O[C@H](CO[C@H]2OC[C@](O)(CO)[C@H]2O)[C@@H](O)[C@H](O)[C@H]1O)C(C)(C)O`, for which the Potency entry in test [1], in test [2], in test [3], in test [4], in test [5] and in test [6] was “inactive” each time.
As to `C=C1C(=O)O[C@@H]2C[C@H](C)[C@@H]3CC(=O)C(C)=C3C[C@H]12`, the Potency entry in test [1], in test [2], in test [3], in test [4], in test [5] and in test [6] was “inactive” throughout.
Consider `CC(C)(CO)c1cc2cc(NC(=O)C3(c4ccc5c(c4)OC(F)(F)O5)CC3)c(F)cc2n1CC(O)CO` (stereo not given), for which the Potency entry in test [1], in test [2], in test [3], in test [4], in test [5] and in test [6] was “inactive” each time.
As to `Cc1ccc(C)c(NC(=O)[C@@H]2CCCN2S(=O)(=O)c2cccc3cccnc23)c1`, the Potency result in test [1], in test [2], in test [3], in test [4], in test [5] and in test [6] was “inactive” throughout.
As to `N#Cc1cc(CN2CCC(Nc3ncnc4sc(Cl)cc34)CC2)ccc1F`, the Potency entry in test [1], in test [2], in test [3], in test [4], in test [5] and in test [6] was “inactive” in each case.
Take `Cc1cccc(-c2[nH]ncc2-c2ccnc3ccccc23)n1`: the Potency result in test [1], in test [2], in test [3], in test [4], in test [5] and in test [6] was “inactive” in each case.
In the case of `O=C(Nc1ccc(-n2nc(C(F)(F)F)cc2C(F)(F)F)cc1)c1ccncc1F`, the Potency entry in test [1], in test [2], in test [3], in test [4], in test [5] and in test [6] was “inactive” throughout.
Consider `COc1cc(NC(=O)c2cc(C3CC3)on2)c(OC)cc1Cl`, for which the Potency result in test [1], in test [2], in test [3], in test [4], in test [5] and in test [6] was “inactive” throughout.
Consider `COc1cccc(OCCCN)c1-c1cc(Nc2cnc(C#N)cn2)n[nH]1`, for which the Potency entry in test [1], in test [2], in test [3], in test [4], in test [5] and in test [6] was “inactive” in each case.
For the molecule `O=C(Nc1cccc2cccnc12)c1ccc(N2C(=O)[C@@H]3C4C=CC(C4)[C@@H]3C2=O)cc1`, the Potency result in test [1], in test [2], in test [3], in test [4], in test [5] and in test [6] was “inactive” throughout.
As for `C=C1CC[C@@H]2[C@](C)(CO)[C@H](O)CC[C@@]2(C)[C@@H]1C/C=C1/C(=O)OCC1O` (stereo not given in full), the Potency result in test [1], in test [2], in test [3], in test [4], in test [5] and in test [6] was “inactive” each time.
For the molecule `Cc1ccc(C(=O)Nc2ccc(CN3CCN(C)CC3)c(C(F)(F)F)c2)cc1C#Cc1cnc2[nH]ncc2c1`, the Potency result in test [1], in test [2], in test [4], in test [5] and in test [6] was “inactive” throughout. Also, the Potency in test [3] is 23.9 µM (active).
